Bioassay records (PubChem)
KDM4E inh – qHTS Assay for Inhibitors of Human Jumonji Domain Containing 2E (JMJD2E) | hit rate 1.6% among 230,000 | JMJD2E catalytic domain, FDH-coupled NADH fluorescence (FDH is formaldehyde dehydrogenase) | Potency, µM (series often up to 57.1 µM), for the others: top-dose activity change, negative = inhibition, actives largely listed as inhibitors; active = well fitted inhibition curve with a large enough effect, not every such curve was filed as active; inconclusive = small, poorly fitted or top-dose-only effect, or another doubt; inactive = no such curve, though single readings can be large or run the other way;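 note: 0% = wells with enzyme and -100% = buffer wells without enzyme; nearly all actives have a fitted effect of over 50% in size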
Target sequence (B2RXH2 1-337 limits assumed): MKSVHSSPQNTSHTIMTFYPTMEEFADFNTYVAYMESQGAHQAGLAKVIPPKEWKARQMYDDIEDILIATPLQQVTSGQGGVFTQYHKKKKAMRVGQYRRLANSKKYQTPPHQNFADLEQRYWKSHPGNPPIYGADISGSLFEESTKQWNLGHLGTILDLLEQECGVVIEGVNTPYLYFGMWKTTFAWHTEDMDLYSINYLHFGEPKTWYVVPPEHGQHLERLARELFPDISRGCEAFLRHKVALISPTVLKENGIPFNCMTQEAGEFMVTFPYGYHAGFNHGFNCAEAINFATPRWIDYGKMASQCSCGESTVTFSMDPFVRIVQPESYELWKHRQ
Tau fluor cs – Counterscreen qHTS for Inhibitors of Tau Fibril Formation, Fluorescence Polarization; tau K18 P301L Alexa594 fluorescence, heparin fibrillization; Potency, µM (series often up to 57.7 µM), for inactives: at the top dose activity change, negative = decrease; hit rate 0.93% among 280,000; AID 1463, 2008; note: nearly all actives have a fitted effect of over 55% in size
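Human K18 P301L tau (15 uM unlabeled plus 0.24 uM Alexa 594-labeled, final) in 100 mM sodium acetate pH 7 was mixed with compound and 20 uM heparin and incubated 6 hr at 37 C.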
Tau fibril ThT – qHTS for Inhibitors of Tau Fibril Formation, Thioflavin T Binding | Microtubule-associated protein tau (Homo sapiens), P10636 | Potency, µM (highest dose often 57.4 µM), inactives show at the top dose activity, negative = inhibition, usual class: inhibitors | AID 1460, 2008 | hit rate 2.1% among 270,000 | recombinant tau K18 P301L (four-repeat tau fragment), heparin-induced fibrillization, ThT fluorescence; note: nearly all actives have a fitted effect of over 55% in size
Target sequence (P10636 561-689 P618L limits assumed): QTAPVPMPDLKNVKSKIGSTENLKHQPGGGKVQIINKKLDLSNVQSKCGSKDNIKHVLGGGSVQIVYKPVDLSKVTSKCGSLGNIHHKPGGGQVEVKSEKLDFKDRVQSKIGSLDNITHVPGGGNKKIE
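Tau K18 P301L fragment (15 uM unlabeled plus 0.24 uM Alexa 594-labeled) in 100 mM sodium acetate pH 7 with compound, fibrillization induced by 20 uM heparin for 6 hr at 37 C. Thioflavin T (30 uM) added, fluorescence read after 1 hr (ex 450, em 510 nm).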
Tau fibril FP – qHTS for Inhibitors of Tau Fibril Formation, Fluorescence Polarization. Microtubule-associated protein tau (Homo sapiens), P10636. K18 P301L tau heparin fibrillization, Alexa594 FP, 6 h. Potency, µM (series often up to 57.7 µM), for inactives: at the highest dose activity, negative = inhibition, hits mostly inhibitors. hit rate 0.39% among 280,000. AID 1468, 2008; note: nearly all actives have a fitted effect of over 55% in size
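Recombinant K18 P301L […], labeled with Alexa 594 at 0.24 uM over 15 uM unlabeled; heparin inducer 20 uM final; 37 C, 6 hr; FP endpoint.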
ALDH1A1 inh – qHTS Assay for Inhibitors of Aldehyde Dehydrogenase 1 (ALDH1A1); Potency, µM (series often up to 75.3 µM), for inactives: at the highest dose activity, negative = inhibition, most hits filed as inhibitors; Purified ALDH1A1, NADH fluorescence, propionaldehyde substrate; hit rate 7.3% among 220,000; AID 1030, 2008; Aldehyde dehydrogenase 1A1 (Homo sapiens), P00352; active = well fitted inhibition curve with a large enough effect, not every such curve was filed as active; inconclusive = small, poorly fitted or top-dose-only effect, or another doubt; inactive = no such curve, though single readings can be large or run the other way;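 note: plate controls were no enzyme wells and a reference inhibitor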
HPGD inh – qHTS Assay for Inhibitors of HPGD (15-Hydroxyprostaglandin Dehydrogenase). hit rate 4.3% among 150,000. purified HPGD, NADH fluorescence kinetic, PGE2 substrate. Potency, µM, inactives show at the top dose activity change, negative = inhibition, most hits filed as inhibitors. 15-hydroxyprostaglandin dehydrogenase [NAD(+)] (Homo sapiens), P15428; active = well fitted inhibition curve with a large enough effect, not every such curve was filed as active; inconclusive = small, poorly fitted or top-dose-only effect, or another doubt; inactive = no such curve, though single readings can be large or run the other way
Target sequence (P15428 whole entry, looked up): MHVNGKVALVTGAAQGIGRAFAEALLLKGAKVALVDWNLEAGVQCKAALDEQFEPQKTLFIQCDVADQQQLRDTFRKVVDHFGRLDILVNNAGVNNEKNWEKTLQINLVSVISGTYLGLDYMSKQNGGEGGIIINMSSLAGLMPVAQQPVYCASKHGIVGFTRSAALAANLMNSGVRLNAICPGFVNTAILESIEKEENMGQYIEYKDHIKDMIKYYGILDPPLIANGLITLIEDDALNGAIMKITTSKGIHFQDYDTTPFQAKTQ
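NADH formation kinetics: reaction with 30 uM PGE2 and 1 mM NAD+ (final), 20 nM enzyme, Tris-HCl pH 8 with Tween 20, after 15 min compound preincubation at room temperature. Fluorescence change, last versus first of five reads.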
Active calls of the source: *; [ ] = remark or other dose. A selection: hits, their analogues and other compounds. The true share with any hit is near 9.9%. Unless noted, calls come from the whole dose curve; as a rule, active = well fitted curve in the direction sought with a large enough effect; inconclusive = small, poorly fitted or top-dose-only effect, or another doubt; inactive = no such curve, though single readings can be large; an effect the other way counts as inactive or inconclusive. Unless noted, % is set by controls: 0 for no effect and ±100 for the full control effect; potency is the fitted concentration of half-maximal effect.

Results for CCOC(=O)C1CCC(CN(Cc2ccc(OC)cc2)S(=O)(=O)c2ccc(F)c(C(=O)Nc3cc(Cl)ccc3OC)c2)CC1 (centres undefined) ?
Tau fluor cs: -18%; Tau fibril ThT: 1%; Tau fibril FP: -19%

How did O=C(C(Cc1ccccc1)N1C(=O)c2ccccc2C1=O)N1CCc2ccccc21 (centres undefined) do in these assays?
KDM4E inh: 1%; Tau fluor cs: -18%; Tau fibril ThT: 1%; Tau fibril FP: -9%; ALDH1A1 inh: -1%; HPGD inh: -8%

Results for O=C(Nc1ccccc1)Nc1ccc(S(=O)(=O)N2CCCCC2)cc1 ?
KDM4E inh: inconclusive; Tau fluor cs: 16µM*[quencher]; Tau fibril ThT: 12%; Tau fibril FP: 32µM*; ALDH1A1 inh: inconclusive; HPGD inh: -8%

Results for CC(=O)Nc1ccc(-c2csc(Nc3ccc(S(N)(=O)=O)cc3)n2)cc1 ?
KDM4E inh: 3%; Tau fluor cs: -16%; Tau fibril ThT: inconclusive; Tau fibril FP: 9%; ALDH1A1 inh: 16%

How did COc1ccccc1NC(=O)C1=C(C)Nc2ncnn2C1c1ccccc1C(=O)O (centres undefined) do in these assays?
Tau fluor cs: -10%; Tau fibril ThT: -9%; Tau fibril FP: 4%

What do the screens show for `COc1ccc(Cl)cc1NC(=O)CSc1cn(CC(=O)N2CCCCC2)c2ccccc12`?
Tau fluor cs: -19%; Tau fibril ThT: -7%; Tau fibril FP: 4%

Results for CCc1nc(C)ccc1OC(=O)C12CC3CC(CC(C3)C1)C2 ?
KDM4E inh: inconclusive; Tau fluor cs: -4%; Tau fibril ThT: -13%; Tau fibril FP: 10%; ALDH1A1 inh: 18µM*; HPGD inh: -21%

How did O=C(NCCCN1CCOCC1)c1sc2cc(Cl)ccc2c1Cl do in these assays?
KDM4E inh: -5%; Tau fluor cs: -7%; Tau fibril ThT: -6%; Tau fibril FP: -3%; ALDH1A1 inh: 1%

How did Cc1ccc(C2c3c(oc4ccccc4c3=O)C(=O)N2CCCN2CCOCC2)o1 (centres undefined) do in these assays?
KDM4E inh: inconclusive; Tau fluor cs: -9%; Tau fibril ThT: inconclusive; Tau fibril FP: -4%; ALDH1A1 inh: inconclusive; HPGD inh: -23%

How did CC1C/C(=N/NC(=O)c2ccc(CSc3nc4ccccc4[nH]3)cc2)CC(C)(C)C1 (centres undefined) do in these assays?
KDM4E inh: 24%; Tau fluor cs: 4%; Tau fibril ThT: -10%; Tau fibril FP: -2%; ALDH1A1 inh: 25µM*; HPGD inh: -29%

Results for Cc1oc(=O)c(NC(=O)c2cccc(Cl)c2)cc1C(=O)c1ccccc1 ?
KDM4E inh: -15%; Tau fluor cs: -11%; Tau fibril ThT: inconclusive; Tau fibril FP: inconclusive; ALDH1A1 inh: 8.9µM*; HPGD inh: 32µM*

Results for O=C(COC(=O)CCC(=O)c1cccs1)Nc1cc(S(=O)(=O)N2CCOCC2)ccc1Cl ?
KDM4E inh: 4%; Tau fluor cs: -14%; Tau fibril ThT: -2%; Tau fibril FP: 4%; ALDH1A1 inh: 22µM*; HPGD inh: -7%

Results for O=C(/C=C/c1ccco1)NC(=S)Nc1cccc([N+](=O)[O-])c1 ?
KDM4E inh: -5%; Tau fluor cs: 0%; Tau fibril ThT: 1%; Tau fibril FP: 10%; ALDH1A1 inh: 0%; HPGD inh: 18µM*

What do the screens show for `CSC1=NSC2=NC(=O)/C(=C\c3coc4ccccc4c3=O)C(=N)N12`?
KDM4E inh: inconclusive; Tau fluor cs: inconclusive; Tau fibril ThT: 14µM*; Tau fibril FP: inconclusive; ALDH1A1 inh: inconclusive; HPGD inh: 32µM*

What do the screens show for `Oc1c(Br)cc(Br)cc1-c1nc2ccccc2s1`?
Tau fluor cs: -5%; Tau fibril ThT: -12%; Tau fibril FP: 6%

How did CC(C)N(C(=O)COC(=O)CNC(=O)c1ccc(Br)cc1)c1ccccc1 do in these assays?
KDM4E inh: -1%; Tau fluor cs: -6%; Tau fibril ThT: 5%; Tau fibril FP: 2%; ALDH1A1 inh: 4%; HPGD inh: -14%

How did Cc1ccc(C)c(S(=O)(=O)N2CCN(Cc3ccc(O)c4ncccc34)CC2)c1 do in these assays?
KDM4E inh: 3.5µM*; Tau fluor cs: -11%; Tau fibril ThT: -14%; Tau fibril FP: 9%; ALDH1A1 inh: 4%

Results for Cc1cccc(NC(=O)c2nc[nH]c2C(=O)N[C@@H](Cc2ccccc2)C(=O)OC(C)(C)C)c1 ?
KDM4E inh: -14%; Tau fluor cs: inconclusive; Tau fibril ThT: inconclusive; Tau fibril FP: 8.9µM*

What do the screens show for `Cc1ccc(C(=O)Nc2nc(=O)n(C(=O)c3ccccc3Cl)s2)cc1`?
KDM4E inh: 0%; Tau fluor cs: -29%; Tau fibril ThT: 13µM*; Tau fibril FP: inconclusive; ALDH1A1 inh: inconclusive; HPGD inh: -4%

Results for O=C(NCC1CCCN(Cc2ccc3nonc3c2)C1)c1cccc(C(F)(F)F)c1 (centres undefined) ?
KDM4E inh: -2%; Tau fluor cs: 3%[2.34 µM]; Tau fibril ThT: 13%; Tau fibril FP: -4%[2.34 µM]; ALDH1A1 inh: 0%

What do the screens show for `CN(C)/N=C/C=C1\CC/C(=C\c2ccc(Br)cc2)C1=O`?
KDM4E inh: 9%; Tau fluor cs: inconclusive; Tau fibril ThT: 0.89µM*; Tau fibril FP: -3%; ALDH1A1 inh: -4%; HPGD inh: -13%

How did CCCN(C(=O)CCl)C1=CCCCC1 do in these assays?
KDM4E inh: -1%; Tau fluor cs: -7%; Tau fibril ThT: -5%; Tau fibril FP: -5%; ALDH1A1 inh: 0.71µM*

How did O=C(NC(=S)Nc1ccc(N2CCOCC2)c(Cl)c1)C(c1ccccc1)c1ccccc1 do in these assays?
KDM4E inh: 1%; Tau fluor cs: inconclusive; Tau fibril ThT: -16%; Tau fibril FP: -5%; ALDH1A1 inh: 11µM*; HPGD inh: -18%

Results for O=C1NC2(CCCc3ccccc32)C(=O)N1CCOc1ccc(Br)cc1 (centres undefined) ?
KDM4E inh: -2%; Tau fluor cs: -15%; Tau fibril ThT: -9%; Tau fibril FP: -10%; ALDH1A1 inh: 4%; HPGD inh: 16µM*

What do the screens show for `CC(NC(=S)N1CCN(c2ccccc2)CC1)c1ccccc1` (centres undefined)?
KDM4E inh: 8%; Tau fluor cs: -6%; Tau fibril ThT: 9%; Tau fibril FP: 10%
